High-throughput results as filed in PubChem.
B2AR arrestin – qHTS assay of beta-arrestin-biased ligands of beta2-adrenergic receptor; Beta-2 adrenergic receptor (Homo sapiens), P07550; Potency, µM (highest dose often 46.1 µM), for inactives: at the highest dose activation, usual class: activators; 330,000 tested, 0.02% active; beta-arrestin recruitment to beta2AR, cell-based reporter;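 also: potency is read from the fitted curve at half-maximal effect; 0% = DMSO controls and full agonism = EC100 isoproterenol or metaproterenol; nearly all actives have a fitted effect of over 65% in size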
VP16 counter – VP16 counterscreen qHTS for inhibitors of ROR gamma transcriptional activity. AID 2546, 2010. Potency, µM (top dose mostly 53.6 µM), for inactives: at the highest dose activity, negative = inhibition, actives largely listed as inhibitors. Drosophila S2 Gal4-VP16 UAS-luciferase, luminescence, 20 h. 310,000 tested, 3.5% active;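 also: Gal4-VP16 expression switched on by copper sulfate through the metallothionein promoter; potency is read from the fitted curve at half-maximal effect; nearly all actives have a fitted effect of over 50% in size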
ELG1 DNA repair – qHTS screen for small molecules that inhibit ELG1-dependent DNA repair in human embryonic kidney (HEK293T) cells expressing luciferase-tagged ELG1. HEK293T ELG1-luciferase reporter, luminescence, 16 h; DNA damage induced by 5-fluorouridine. Potency, µM (series often up to 46.1 µM), without a hit: top-dose activity change, negative = inhibition, usual class: inhibitors. 330,000 tested, 2.3% active. AID 504467, 2011; also: potency is read from the fitted curve at half-maximal effect; nearly all actives have a fitted effect of over 55% in size
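Cells (2,000 per well) received 5-fluorouridine plus test compound or DMSO and were incubated 16 hr at 37 °C, 5% CO2. Luciferase activity was read by luminescence 30 min after ONE-Glo addition; signal suppression marked inhibition of damage-induced ELG1 function.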
TSHR antag – Antagonists of the Thyroid Stimulating Hormone Receptor: HTS campaign. Thyrotropin receptor (Homo sapiens), P16473. 330,000 tested, 0.2% active. TSHR-expressing cells, TSH-stimulated cAMP HTRF, 2 h; active compounds read low. activity change, negative = inhibition, % at 11.5 µM;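 active = activity change below a set negative limit, meaning inhibition stronger than a set level, cut at about -70% in these data; inconclusive = activity change between two set negative limits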
Target sequence (P16473 whole entry, looked up): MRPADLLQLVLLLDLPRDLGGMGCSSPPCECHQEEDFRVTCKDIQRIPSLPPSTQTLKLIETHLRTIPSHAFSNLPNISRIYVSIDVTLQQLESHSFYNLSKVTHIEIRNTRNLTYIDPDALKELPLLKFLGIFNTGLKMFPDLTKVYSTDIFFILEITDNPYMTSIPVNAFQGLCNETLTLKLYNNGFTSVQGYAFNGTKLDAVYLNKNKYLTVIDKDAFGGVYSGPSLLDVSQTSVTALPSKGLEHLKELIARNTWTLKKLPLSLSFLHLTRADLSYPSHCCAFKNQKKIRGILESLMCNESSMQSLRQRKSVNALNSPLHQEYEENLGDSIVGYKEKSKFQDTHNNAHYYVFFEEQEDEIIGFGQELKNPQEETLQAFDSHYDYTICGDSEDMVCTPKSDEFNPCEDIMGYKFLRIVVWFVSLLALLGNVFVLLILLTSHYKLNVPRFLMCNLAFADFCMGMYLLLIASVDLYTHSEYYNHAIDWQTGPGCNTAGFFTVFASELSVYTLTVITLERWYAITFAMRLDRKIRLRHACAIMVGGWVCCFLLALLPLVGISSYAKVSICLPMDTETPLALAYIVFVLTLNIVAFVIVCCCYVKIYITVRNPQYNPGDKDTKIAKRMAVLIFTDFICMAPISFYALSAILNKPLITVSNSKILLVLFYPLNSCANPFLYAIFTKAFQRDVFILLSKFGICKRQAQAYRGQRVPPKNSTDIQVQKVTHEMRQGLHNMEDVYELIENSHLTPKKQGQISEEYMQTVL
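Competitive HTRF cAMP read-out (cryptate anti-cAMP antibody, cAMP-d2; 30 min, room temperature) in freshly harvested TSHR cells. Compounds added before TSH at EC80 (4nM final), followed by 2 hours' incubation at 37 deg C.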
RORg inh – qHTS for inhibitors of ROR gamma transcriptional activity; Nuclear receptor ROR-gamma (Mus musculus), P51450; Drosophila S2 Gal4-RORgamma UAS-luciferase reporter, 20 h; Potency, µM (titrated, usually from 53.6 µM), for the others: at the highest dose activity change, negative = inhibition, usual class: inhibitors; 310,000 tested, 5.4% active; also: potency is read from the fitted curve at half-maximal effect; nearly all actives have a fitted effect of over 60% in size
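A Gal4/UAS one-hybrid system in insect cells: metallothionein-promoter Gal4–ROR gamma fusion plus Photinus luciferase reporter. Copper sulfate 700 uM final, 20 hr ambient incubation, luminescent detection after 10 min with reagent.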
Numbers without * were called inactive; ? = inconclusive; nt = not tested or not shown; [ ] = dose if it differs, or a comment. Only some compounds are listed: those with a hit (about 7.5% of all), similar ones and a draw of the others. Unless noted, calls follow the shape of the dose curve; as a rule, active = well fitted curve in the direction sought with a large enough effect; inconclusive = small, poorly fitted or top-dose-only effect, or another doubt; inactive = no such curve, though single readings can be large; an effect the other way counts as inactive or inconclusive. Unless noted, % is scaled to controls: 0 for no effect and ±100 for the full control effect.

SMILES | B2AR arrestin | VP16 counter | ELG1 DNA repair | TSHR antag | RORg inh
CCN(CC)c1ccc(NC(=S)NC(=O)c2cccs2)cc1 | 6% | 5µM* | ? | -19 | 3.2µM*
COc1ccc(COC2OC[C@]3(C)[C@H]4C5=C(CN3C(=O)OC(C)(C)C)[C@H](C)C(CO)C(CO)C5CC[C@@H]24)cc1 (some centres undefined) | nt | -11% | nt | nt | 4%
c1csc(-c2ccc3ccccc3n2)c1 | 0% | 18% | ? | 3 | -8%
COC(=O)C1=NN(C(=O)c2ccc(Br)cc2)C(O)(C(C)(C)C)C1 (centres undefined) | -1% | ? | 12% | 14 | ?
O=C(N/N=C/C=C/c1ccccc1)c1ccccc1Br | 0% | ? | ? | 5 | 3.2µM*
Cc1ccc(C)c(N(CC(=O)NC2CCCCC2)C(=O)CNC(=O)c2ccco2)c1 | 0% | 2% | 0% | -6 | 9%
Cc1ccc(Sc2cnccc2C#N)cc1 | -1% | 8% | 11% | -4 | -21%
CCOc1cc(/C=N/NC(=O)Cc2ccc(C(F)(F)F)cc2[N+](=O)[O-])c(Br)cc1OC | -1% | ? | -1% | -9 | -23%
O=C(NC(=S)Nc1nc(-c2ccc([N+](=O)[O-])cc2)cs1)c1ccco1 | -1% | ? | ? | 1 | 2.2µM*
Cc1c(Br)cnn1C(C)C(=O)N1CCN(c2ccccc2F)CC1 (centres undefined) | 0% | nt | -6% | -17 | nt
Cn1ccc2cc(-c3ccc4ncnc(NCc5cccnc5)c4c3)ccc21 | 0% | nt | nt | 0 | nt
CC(=O)c1cccc(Nc2nc(-c3sc(C)nc3C)cs2)c1 | 0% | nt | 16µM* | -25 | nt
COCCC(=O)N1CCc2ccc(NC(=O)c3ccc(C(F)(F)F)cc3)cc2C1 | 0% | -6% | 13µM* | -17 | 12%
CN(C)CCCN(C(=O)c1ccc(S(=O)(=O)N2CCCCCC2)cc1)c1nc2ccc(F)cc2s1 | 0% | -17% | 8.2µM* | 42 | 0%
CCOc1ccc(CN(CCC#N)C(=S)NC(=O)c2ccccc2)cc1 | 0% | 0.45µM* | -16% | -3 | 0.4µM*
COc1ccccc1NC(=O)N(CCN1CCOCC1)Cc1cc2cc(C)cc(C)c2[nH]c1=O | 0% | 9% | ? | 0 | 5%
CCOc1ccc(NC(=S)Nc2ccc(OC(F)(F)F)cc2)cc1 | 0% | ? | -1% | -5 | ?
COc1ccc2nc(NC(C)=O)sc2c1 | 0% | -1% | ? | -8 | 2%
COc1cc(-c2cc(-c3ccc(O)cc3)nc(N)c2C#N)ccc1O | 0% | 0% | ? | 16 | 2%
Cc1cccc(N2CCN(C(=O)COc3ccc4c(C)cc(=O)oc4c3C)CC2)c1C | 0% | 0% | 26µM* | -16 | 0%
CC1CCN(C(=O)CN(Cc2ccc(F)cc2)S(C)(=O)=O)CC1 | -2% | -7% | -1% | 2 | 2%
CCc1c(C(=O)NNC(=S)Nc2ccc(S(=O)(=O)Nc3ncccn3)cc2)csc1C | 4% | 0% | -1% | 17 | 3%
CCOC(=O)c1sc(NC(C)=O)cc1C | 0% | 13% | 8% | 5 | 3%
COc1ccc(-n2c(COc3ccc(C)cc3)nnc2SCC(=O)O)cc1 | 0% | -5% | ? | 36 | 14%
COc1ccc(N2CCN(C(=O)CCCSc3nc4ccccc4[nH]3)CC2)cc1 | 0% | -15% | 23µM* | 3 | 2%
SMILES | B2AR arrestin | VP16 counter | ELG1 DNA repair | TSHR antag | RORg inh
CCOC(=O)c1c(NC(=O)CN2CCN(C(=O)c3ccco3)CC2)sc(C(N)=O)c1C | 0% | -8% | 23µM* | -14 | -10%
COc1ccc(C(C[N+](=O)[O-])c2c(-c3ccccc3)cc3ccccn23)cc1OC (centres undefined) | nt | ? | nt | nt | 8.9µM*
NS(=O)(=O)c1ccc(CCNC(=O)C(=O)NCC2OCCN2S(=O)(=O)c2ccc(Cl)cc2)cc1 (centres undefined) | 0% | 16µM* | ? | 31 | 30%
CC1CC(C)CN(C(=O)COC(=O)/C=C/c2cccc([N+](=O)[O-])c2)C1 (centres undefined) | 0% | nt | -8% | 5 | nt
COC(=O)CC[C@H](N)C(=O)O | nt | -7% | nt | nt | -4%
COc1ccc(-n2nc(C(=O)N3CCN(c4ccc(F)cc4)CC3)c3ccccc3c2=O)c(OC)c1 | 0% | -3% | 9.2µM* | 0 | -14%
COc1ccc(NC(=S)N2CCc3ccccc3C2)cc1OC | 0% | -6% | -3% | 2 | 11µM*
O=C(Cc1cccc2ccccc12)NC(NC(=S)Nc1ccccc1Cl)C(Cl)(Cl)Cl (centres undefined) | -2% | ? | -16% | -10 | 25%
COc1ccc2c(c1OC)C(=O)N1C2SC(C)(C)[C@H]1C(=O)NCC(C)C (some centres undefined) | -1% | 10% | 3% | -4 | 20%
CCC(=O)N1CCN(c2ccccc2NC(=O)COc2ccc(C(C)C)cc2)CC1 | -1% | -11% | -22% | 9 | -7%
Cc1ccc(/C=N/n2c(-c3ccncc3)n[nH]c2=S)cc1 | -1% | 13µM* | ? | 20 | 8.9µM*
CC(Sc1ncnc2sc(-c3ccccc3)cc12)C(N)=O (centres undefined) | 0% | -25% | ? | 4 | 13µM*
O=c1c2ccccc2nc(-c2ccccc2Cl)n1O | 0% | ? | -6% | 18 | 10µM*
Cc1cc(C)cc(C(=O)NC(=S)Nc2ccc3c(c2)OCCO3)c1 | -1% | 3.2µM* | ? | -9 | ?
CN(c1ccccc1)S(=O)(=O)c1ccc(NC(=O)c2nc(S(C)(=O)=O)ncc2Cl)cc1 | 0% | 2.8µM* | ? | -95* | 6.3µM*
O=C(Nc1nc2c(F)cccc2s1)C1CC1 | 0% | ? | ? | 2 | 30%
Nc1ccc(O)c(-c2nc3ccccc3s2)c1 | -1% | -17% | ? | 0 | ?
Cc1ccc(/C=N/Nc2ccnc3cc(Cl)ccc23)c(C)c1 | 0% | 8.9µM* | 18µM* | -9 | ?
COc1ccc(-c2c(-c3ccc(O)cc3O)n[nH]c2C)cc1OC | 0% | 1% | ? | 0 | -29%
COc1cccc(NC(=S)NCc2ccncc2)c1 | -1% | -10% | -2% | 10 | 1%
O=C1CC(=O)N(CCNc2ncc(C(F)(F)F)cc2Cl)C(=O)N1 | 0% | -4% | 0% | -1 | 24%
O=C(/C=C/c1cn(-c2ccccc2)nc1-c1cccnc1)N1CCCCC1 | 0% | 11% | -28% | -4 | 21%
CC(C)c1ccc(/C=C2\SC(=S)N(CCC(=O)N3CCCCC3CCO)C2=O)cc1 (centres undefined) | 0% | ? | ? | -29 | 10µM*
